The list is not random: actives were taken first. Their share in the collection is about 12%.
Sfp PPTase inh – Sfp phosphopantetheinyl transferase inhibition; Q9F4F7; Biochemical Sfp PPTase activity, qHTS; Potency, µM, usual class: inhibitors; 3.5% of 310,000 active; AID 1490;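 note: the enzyme is Sfp with the accession as filed and its product quenches rhodamine fluorescence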
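Compounds were incubated with enzyme (final 15 nM) for 15 min at room temperature before substrate addition started the reaction. Fluorescence at 525 nm excitation, 598 nm emission was recorded immediately and after 30 minutes.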
L3MBTL1 inh – inhibitors of human L3MBTL1 | Q9Y468 | AlphaScreen L3MBTL1–H3K9me1 peptide binding | Potency, µM (highest dose often 57.1 µM), hits mostly inhibitors | 0.66% of 230,000 active | AID 485360; note: nearly all actives have a fitted effect of over 60% in size
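L3MBTL1 (50 nM) pre-complexed 30 min with biotinylated H3(1-15)K9me1 peptide (75 nM), then compounds added for 30 min at room temperature; AlphaScreen streptavidin donor/nickel chelate acceptor beads (10 ug/mL final) read after 30 min dark incubation.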
BAZ2B block – inhibitors of human BAZ2B bromodomain; Q9UIF8; AlphaScreen BAZ2B-H3K14Ac peptide displacement; Potency, µM (highest dose often 114 µM), hits mostly inhibitors; 4.4% of 360,000 active; AID 504333; note: nearly all actives have a fitted effect of over 60% in size
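BAZ2B 50 nM plus b-H3(5-23)K14Ac 50 nM, PBS pH 7.4/0.01% Tween-20, 30 min RT; compound added (max 110 uM), 30 min RT; streptavidin donor/Ni-chelate acceptor beads 10 ug/mL final, 20 min dark; AlphaScreen read.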
G9a block – inhibitors of human histone lysine methyltransferase G9a; Q96KQ7; G9a H3K9 monomethylation, AlphaScreen, 2 h; Potency, µM (doses to about 102 µM), hits mostly inhibitors; 8.8% of 350,000 active; note: nearly all actives have a fitted effect of over 75% in size
Target sequence (Q96KQ7 913-1193 limits assumed): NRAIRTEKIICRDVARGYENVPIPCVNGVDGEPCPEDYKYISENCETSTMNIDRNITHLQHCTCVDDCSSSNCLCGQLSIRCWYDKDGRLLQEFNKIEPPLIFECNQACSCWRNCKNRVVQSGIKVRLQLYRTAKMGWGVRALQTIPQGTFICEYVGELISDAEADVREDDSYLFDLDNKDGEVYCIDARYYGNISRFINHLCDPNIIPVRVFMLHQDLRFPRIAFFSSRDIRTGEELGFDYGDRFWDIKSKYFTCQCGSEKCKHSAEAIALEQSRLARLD
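Chemiluminescent proximity detection of H3K9 monomethylation, read after 10 min bead incubation in the dark. Reaction: 20 nM G9a, 500 nM biotin-H3K9 peptide, 20 uM SAM cofactor, 2 h, room temperature, following 15 min enzyme-compound preincubation.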
HP1b chromo inh – blocks HP1-beta chromodomain binding to methylated histone tails; P83916; AlphaScreen HP1-beta / biotin-H3K9me3 peptide binding; Potency, µM (highest dose often 114 µM), usual class: inhibitors; 0.56% of 390,000 active; note: nearly all actives have a fitted effect of over 70% in size
Target sequence (P83916 whole entry, looked up): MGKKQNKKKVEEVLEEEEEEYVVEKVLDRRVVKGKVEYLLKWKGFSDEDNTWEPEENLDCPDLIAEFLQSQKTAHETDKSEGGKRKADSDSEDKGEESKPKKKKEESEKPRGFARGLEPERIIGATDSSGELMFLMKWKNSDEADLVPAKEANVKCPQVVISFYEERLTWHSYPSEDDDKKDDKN
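HP1-beta protein (50 nM final) preincubated 30 min at room temperature with biotinylated H3(1-18)K9me3 peptide (50 nM) in PBS pH 7.4, 0.01% Tween-20, then compound added for 30 min. AlphaScreen streptavidin donor/nickel chelate acceptor beads (10 ug/mL final), 30 min dark, luminescence read.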
JMJD2A Tudor inh – inhibitors of human JMJD2A Tudor domain; AID 504339; AlphaScreen JMJD2A-Tudor / H3K4me3 peptide binding; Potency, µM (titrated, usually from 114 µM), most hits filed as inhibitors; O75164; 4.4% of 390,000 active; note: nearly all actives have a fitted effect of over 50% in size
Numbers stand for hits; – = inactive; ? = inconclusive; · = not tested or not shown; ! = not confirmed by another sample; [ ] = remark or other dose. Calls come from the whole dose curve; as a rule, active = well fitted curve in the direction sought with a large enough effect; inconclusive = small, poorly fitted or top-dose-only effect, or another doubt; inactive = no such curve, though single readings can be large; an effect the other way counts as inactive or inconclusive.

SMILES	Sfp PPTase inh	L3MBTL1 inh	BAZ2B block	G9a block	HP1b chromo inh	JMJD2A Tudor inh
O=C1C(=O)N(C2CCS(=O)(=O)C2)C(c2cccc(O)c2)/C1=C(/O)c1ccc(Cl)cc1 (stereo unspecified)	–	·	79.4µM	31.6µM	–	?
CN1C(=O)c2c(sc3c2CC(C)(C)SC3)N2CCN=C12	?	–	–	?	–	–
Cc1ccc(C)c(N2CCN(C(=O)c3ccc(Cn4c(=S)[nH]c5ccc(N6CCOCC6)cc5c4=O)cc3)CC2)c1	–	–	?	40µM	–	–
Cc1cc(C)cc(NC2=CC(c3cccc(F)c3)N(c3cc(C)cc(C)c3)C2=O)c1 (stereo unspecified)	·	·	–	–	–	–
Cc1cc(/C=C2\SC(=S)N(Cc3ccco3)C2=O)c(C)n1-c1cccnc1	–	–	13µM	?	–	–
Cc1ccc(OCCN2C(=O)C(=O)c3cc(C)ccc32)cc1	–	–	35µM	25µM	?	56µM
COc1ccccc1-c1cc2nc(C)cc(C)n2n1	–	–	–	–	–	–
Cc1c(C#N)c(O)[nH]c(=O)c1N=Nc1ccc(S(N)(=O)=O)cc1	–	·	–	79.4µM	?	?
Cc1ccc(-c2nn(-c3ccccc3)cc2C2CC(c3ccccc3)=NN2C(=O)CCC(=O)O)cc1 (stereo unspecified)	–	–	?	·	–	–
NCCCCNCCCN	?	·	–	11µM!	–	–
C/C(=C(/CCO)SSC[C@@H]1CCCO1)N(C=O)Cc1cnc(C)nc1N	–	·	·	–[21.5 µM]	·	·
CCN(CCCNC(=O)CCn1c(=O)[nH]c2ccccc2c1=O)c1cccc(C)c1	–	–	–	10µM	–	–
N#CCC(=O)N/N=C\c1ccccc1OC/C=C/c1ccccc1	–	·	50.1µM	–	–	?
CCN(CC)CCN(C(=O)c1ccc2ccccc2c1)c1nc2ccc(F)cc2s1	–	·	–	45µM	–	?
Cc1ccc(CNC(=O)CCCn2c(=O)c3ccccc3n(Cc3ccccc3Cl)c2=O)cc1	·	·	–	–	–	–
COc1ccc(-c2nc3cnc(N(C)C)nc3n(Cc3ccc(F)cc3)c2=O)cc1	–	·	·	–[0.501 µM]	·	·
CN(C(=O)c1ccc2c(Cl)c3c(nc2c1)CCC3)c1ccccc1F	·	·	–	–	–	?
O=C(N/N=C/c1ccccc1O)c1ccncc1	–	?	35.5µM	–	–	50.1µM
COc1ccc(OC)c(C(=O)NC(CC(N)=O)c2ccc(N3CCCCCC3)c([N+](=O)[O-])c2)c1 (stereo unspecified)	–	–	50.1µM	?	–	?
CCOC(=O)c1c(-c2ccc(C)cc2C)csc1NC(=O)c1ccccc1Cl	·	·	–	–	–	–
COC(=O)CC1C(=O)NCCN1C(=S)NC(=O)c1sc2ccccc2c1Cl (stereo unspecified)	79µM	–[11.4 µM]	?	?	–	–[11.4 µM]
C[C@@H]1C=CCC(=O)OC[C@H](C)C(=O)OC[C@H]2O[C@H]1C=C[C@H]2O	–	·	·	·	·	·
O=C(Cn1c(=O)c2cccn2c2cccnc21)NCc1ccccc1F	·	·	–	–	–	–
CCCCNC(=O)C(CC)n1c(SCc2cccc(F)c2)nc2ccncc21 (stereo unspecified)	·	·	·	·	–	–
Cc1cc([N+](=O)[O-])nn1CC(=O)Nc1cccc2nonc12	–	–	?	56µM	–	–
SMILES	Sfp PPTase inh	L3MBTL1 inh	BAZ2B block	G9a block	HP1b chromo inh	JMJD2A Tudor inh
Cc1ccc(CNC(=O)C2CCN(C(=O)N3CC(C)Oc4ccc(Cl)cc43)CC2)cc1 (stereo unspecified)	·	·	–	?	–	–
Cc1ccccc1-c1nnc(SCC(=O)N(CC(C)C)c2c(N)n(CC(C)C)c(=O)[nH]c2=O)n1C	–	–	–	50µM	–	–
N#C/C(=C\c1ccccc1)C(=O)Nc1nncs1	–	–	–	50.1µM	–	–
COc1cccc(-c2nc3c(c(SCC(=O)N4CCOCC4)n2)Cc2c(CO)cnc(C)c2O3)c1	–	·	?	14.1µM	–	?
CCN(CC)S(=O)(=O)c1ccc2c(c1)nc(CCC(=O)Nc1ccc(N3CCOCC3)cc1)n2C	–	–	–	44.7µM	–	–
Nc1cc(C(F)(F)F)ccc1Nc1ccccc1	–	?	50µM	–	–	–
Cc1ccc2c(c1)c1nnc(SCC(=O)N3CCN(c4ccc(F)cc4)CC3)nc1n2CC(=O)O	70.8µM	–	–	–	–	–
CC(=O)OC[C@@H]1O[C@H](C/C=N\OC[C@@H](O)[C@H]2O[C@H]3OC(C)(C)O[C@H]3[C@@H]2O)C=C[C@@H]1OC(C)=O	–	·	·	·	·	·
CC1(C)Cc2c(cnn2-c2ccc(F)cc2)C(NC(=O)c2ccco2)C1 (stereo unspecified)	–	·	–	–	–	–
O=C(NCCc1ccc(Cl)cc1)c1cnc2n(c1=O)CCS2	–	–	–	45µM	–	–
COCC(C)N=C1NN=C(c2cccs2)C(CC(=O)O)S1 (stereo unspecified)	35.5µM	–	–	50.1µM	–	–
CC(C)c1nc(NCc2ccccc2)c(C#N)c2c1CCCC2	–	–	–	–	–	–[11.4 µM]
CC1CCN(CCCCOc2ccc(F)cc2)CC1	–	·	?	?	?	3.16µM
Fc1ccc(/C=N/NC2=Nc3cccc4cccc2c34)cc1	?	–	?	–	–	?
Cc1cccc2cc(CN(Cc3cccnc3)C(=S)NCCCN(C)C)c(=O)[nH]c12	–	–	?	?	–	12.6µM
CC(=O)Oc1ccc(N2C(=O)CCC2=O)cc1	–	·	–	–[0.0925 µM]	–	–
C=C1C=CS(=O)(=O)N(C(CC(C)C)C(=O)OC)C1 (stereo unspecified)	?	·	·	·	–	–
NS(=O)(=O)c1ccc(NC(=O)/C=C/c2ccco2)cc1	20µM	?	–	45µM	?	–
O=C(O)CCCCCNS(=O)(=O)c1c(Cl)cccc1Cl	–	–	–	–[12.7 µM]	–	–
O=C(Nc1cccc(Cl)c1)c1c(NC(=O)C(F)(F)F)sc2c1CCCC2	·	·	50.1µM	3.98µM	?	79.4µM
C/C(=N\Nc1nccnc1Cl)c1ccc([N+](=O)[O-])cc1	79µM	–	–	–	–	–
CN(C(=S)NC(=O)c1ccc(Cl)cc1)C1CCCCC1	50µM	·	45µM	8.9µM	–	–
CC(C)CCNC(=O)c1ccc2c(c1)N(Cc1ccccc1F)C(=O)c1ccccc1S2(=O)=O	·	·	–	–	–	–
Cc1ccc(/C=N/NC(=O)c2nnn(-c3nonc3N)c2CNc2ccccc2)cc1	–	·	–	–	–	22µM
CC(C)c1ccc(NC(=O)COC(=O)c2c[nH]c(=O)[nH]c2=O)cc1	–	–	–	16µM	–	?
OC(COc1ccc2c(c1)OCO2)CN1CCCC1 (stereo unspecified)	–	–	–	–	–	–
Cc1cccc(OCC(=O)Nc2ccc(S(=O)(=O)N3CCCC3)cc2)c1	?	–	–	32µM	–	–
CC1=Nc2ccccc2N=C(NC(=O)/C=C/C(=O)O)C1c1ccccc1 (stereo unspecified)	–	–	–	11µM	–	–
Cc1ccc(C(=O)N2CCN(c3cccc(Cl)c3)CC2)cc1C	?	·	–	–[12.7 µM]	–	–
